An excerpt weighted towards active compounds, which were near 4% of everything screened.
TIM10 inh = growth inhibitors of isogenic TIM10 control yeast, primary screen, counter-screen for tim10-1 yeast inhibitor project, luminescence, uHTS | S. cerevisiae TIM10 strain growth, BacTiter-Glo luminescence, 24 h | inhibition, % at 10 µM | AID 463195, 2010 | hit rate 1.4% among 330,000;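 active = inhibition of 40% or more at the single tested concentration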;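 note: wild-type TIM10 isogenic control strain grown at permissive 25 °C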
tim10-1 inh = growth inhibitors of tim10-1 mutant yeast, primary screen, luminescence, uHTS. inhibition, % at 20 µM. hit rate 2.2% among 330,000. S. cerevisiae tim10-1 ts strain growth, BacTiter-Glo, 24 h;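 active = inhibition of at least 40%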;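 note: mutant grown at 25 °C; 0% = DMSO wells with yeast and 100% = wells holding no yeast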
tim23-1 inh = growth inhibitors of tim23-1 mutant yeast, primary screen, luminescence, uHTS. S. cerevisiae tim23-1 growth, BacTiter-Glo luminescence, 24 h. inhibition, % at 20 µM. hit rate 1.3% among 330,000. AID 463212, 2010;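 active = growth inhibition of the mutant yeast at or above 50%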;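 note: temperature-sensitive mutant grown at 25 °C; plate controls were DMSO-treated mutant yeast for no effect and medium wells lacking yeast for full effect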
NLRP3 yeast inh = NALP3 inflammasome inhibitors in reconstituted yeast, primary screen, luminescence, uHTS; AID 2825, 2010; inhibition, % at 10 µM; hit rate 0.39% among 330,000; Yeast reconstituted NLRP3/ASC/caspase-1, beta-gal luminescence, 24 h;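 active = inhibition of 50% or more; inactive = inhibition below 50%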;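 note: plate controls were induced DMSO wells for no effect and uninduced yeast grown without galactose for full effect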
NALP1 inh = NALP1 inflammasome inhibitors in reconstituted yeast, colorimetric, S. cerevisiae, triplicate retest; S. cerevisiae NALP1/ASC/caspase-1 growth, X-gal OD620, 72 h; inhibition, % at 10 µM; hit rate 0.61% among 280,000; AID 2071, 2009; in the data active = inhibition mostly above about 24%, no sharp cut-off; inactive = mostly below about 32%
tim10 confirm = growth inhibitors of wild-type TIM10 yeast, confirmation, counter-screen for tim10-1 synthetic lethality project, single concentration, luminescence, S. cerevisiae; shares compounds with TIM10 inh; S. cerevisiae tim10 strain growth, BacTiter-Glo luminescence, 24 h; inhibition, % at 10 µM; hit rate 63% among 4,600;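 active = inhibition of yeast growth at or above a set limit in either of two replicates at 10 µM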;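 note: this counterscreen used the strain with wild-type TIM10; 0% = yeast with DMSO and 100% = medium wells lacking yeast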
An asterisk follows results filed as active; . = no result given.

SMILES	TIM10 inh	tim10-1 inh	tim23-1 inh	NLRP3 yeast inh	NALP1 inh	tim10 confirm
O=C(NC(=S)Nc1ccc2c(c1)OCCO2)c1cccc2ccccc12	44*	39	40	16	28	48*
O=S(=O)(Nc1ccc(-n2cccc2)cc1)c1ccc(Cl)c(Cl)c1	45*	-57	40	17	-5	41*
CC(C)NC(=O)N(C)C[C@@H]1Oc2c(NC(=O)C3CCOCC3)cccc2C(=O)N([C@@H](C)CO)C[C@H]1C	97*	-8	-21	5	.	-10
FC(F)Sc1ccc(NC(=S)NC(c2ccccc2)c2ccccc2)cc1	12	8	1	11	10	.
COc1ccc(NC(=O)Nc2cc3oc4ccccc4c3cc2OC)cc1	20	20	4	22	17	.
Cc1cnc(C(=O)OC(C(=O)Nc2cc(C(F)(F)F)ccc2Cl)c2ccccc2)cn1 (stereo not drawn)	98*	28	29	10	8	19
COCCCNS(=O)(=O)c1cc2c3c(c1)C(C)C(=O)N3CCC2 (stereo not drawn)	-4	22	5	6	6	.
Cc1ccc(-n2ncc3c2CC(C)(C)CC3NC(=O)CCc2ccncc2)cc1 (stereo not drawn)	7	16	24	6	9	.
CCc1c(-c2ccccc2)nc2sc3c(c2c1N)CCCC3	45*	38	35	10	6	49*
COc1cc(NC(=O)c2ccccc2)cc(OC)c1	68*	23	43	47	7	46*
CCOc1ccc(C2=CC(=O)C[C@H](c3ccc(OC)cc3)C2)cc1	8	20	32	25	.	.
CNC(=S)N/N=C/c1c(C)nn(-c2ccc(F)cc2)c1Cl	43*	18	2	13	-13	-6
CCCCC(=O)Oc1c(S(=O)(=O)c2ccccc2)c(C)nn1C(C)(C)C	22	34	37	-4	22	.
Cc1ccc(CN2C(=O)C(C)(C)Oc3ccc(C(=O)N4CCCCC4)cc32)cc1	45*	23	9	-1	8	4
CCOC(=O)c1nnn(-c2ccc([N+](=O)[O-])cc2[N+](=O)[O-])c1C	41*	23	44	14	-8	37*
Cc1cc(-c2ccccc2)nc(N/N=C/c2ccco2)n1	45*	39	42	6	-6	37*
COc1ccc(C(=O)/C=C/c2ccccc2F)c(OC(=O)c2ccc([N+](=O)[O-])cc2)c1	44*	38	-1	11	-5	41*
CCOC(=O)c1nnc(-c2ccc(C)cc2)nc1Oc1ccccc1Cl	17	30	43	6	15	.
O=C1c2ccccc2C(=O)N1SC1CCCCC1	65*	33	10	-14	-10	83*
COc1ccccc1CNC(=O)C1CCC(CNS(=O)(=O)c2ccc(C)cc2)CC1 (stereo not drawn)	-14	23	24	2	8	.
O=C(Nc1ccccc1C(=O)NCCc1ccccc1)c1ccco1	97*	21	23	21	-7	-10
COc1ccccc1-c1cc(C(F)(F)F)nc(S(=O)(=O)CCCC(=O)NC(C)C)n1	42*	38	32	18	22	-20
COc1ccc(-c2csc(NC(=O)CSCc3c(C)noc3C)n2)c(OC)c1	83*	11	18	23	.	-9
CCN(CC(=O)Nc1c(F)cccc1F)C(=O)CCNS(=O)(=O)c1ccccc1C(F)(F)F	-6	-18	-1	2	.	.
CCN(CC(=O)Nc1ccc(NC(C)=O)cc1)C(=O)Cc1ccc(S(=O)(=O)N2CCOCC2)s1	0	5	-1	12	.	.
SMILES	TIM10 inh	tim10-1 inh	tim23-1 inh	NLRP3 yeast inh	NALP1 inh	tim10 confirm
O=C(N/N=C/c1ccc(F)cc1)c1c(O)c2ccccc2[nH]c1=O	23	-7	24	30	37	.
O=[N+]([O-])c1ccc(Nc2nc(NCCO)nc(N3CCCC3)n2)cc1	6	37	8	23	13	.
COC(=O)c1cc(NC(=O)c2cccc(F)c2)cc(C(=O)OC)c1	48*	2	33	10	15	31*
COc1ccc(NC(=O)CCCn2cnc3ccccc3c2=O)cc1	-12	10	7	8	-7	.
CCCCOC(=O)c1ccc(NC(=O)c2ccoc2C)cc1	41*	34	27	19	-1	2
O=C(Nc1ccc(C(=O)N2CCCCC2)cc1)C1=CSCCO1	7	29	27	12	16	.
CC(=O)Nc1cccc(-c2nc3ccc(NC(C)=O)cc3s2)c1	5	4	4	13	-3	.
COCCCNC(=O)C(=O)Nc1cc2c3c(c1)CCN3C(=O)CC2	-5	8	-16	9	19	.
O=C(N/N=C/c1ccccn1)c1ccc(N/N=C/c2ccccn2)cc1	62*	28	18	13	-11	34*
CCC(C)(C)n1nnnc1C(c1ccc2ncccc2c1)N1CCCCCC1 (stereo not drawn)	43*	35	42	9	-4	-22
O=C(c1ccc([N+](=O)[O-])s1)N1CCN(c2ccc(C(F)(F)F)cn2)CC1	42*	10	32	7	9	27
CC(=O)/C=C\c1cn(-c2ncc(C(F)(F)F)cc2Cl)c2ccccc12	7	25	43	10	40	.
O=C(O)COc1ccccc1C(Nc1cccnc1)c1cc(Cl)c2cccnc2c1O (stereo not drawn)	22	-1	10	17	17	.
CC(C)(C)c1ccc(OCCNC(=S)Nc2ccccc2)cc1	54*	33	23	10	30*	39*
O=C(N/N=C/c1ccc(-c2cccc(C(F)(F)F)c2)o1)c1cccc(F)c1	45*	5	27	-15	15	39*
CCCn1cnc2cc(NC(=O)c3cccs3)ccc21	61*	24	49	40	-25	42*
COc1ccc(N2C(=O)/C(=C\c3ccco3)N=C2SCC(=O)N(C(C)C)C(C)C)cc1Cl	41*	31	30	13	14	9
Cc1ccc(C)c(NC(=O)c2ccccc2C(=O)c2ccccc2)c1	41*	23	34	3	0	29
Cc1ccc(-n2[nH]c(C)c(C=Nc3ccc4[nH]c(=O)[nH]c4c3)c2=O)cc1	-4	0	0	-1	23	.
